Source: PubChem BioAssay AID1159580 (chemical genetic matrix, 2015)
Several values for one entry are separate records, joined by “and”; a condition that tells them apart may be missing. Equal entries are not always repeated. Out of some 5,500 compounds screened, about 2,000 (36%) were called active. Not shown: some 18% with an inconclusive outcome. Cut-off read from the data, not from the text of the source: active = normalized growth mostly below about 0.91 (no sharp cut-off); inconclusive = no clear call, values can overlap the other calls; inactive = mostly above about 0.92. Some of the results follow.

Assay: chemical genetic growth profiling, strain panel (AID 1159580);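 note: tested at 20 µM; growth read once vehicle control cultures reached saturation at 30 °C; 1 = growth at the plate median or of vehicle wells; lower values mean less growth of the strain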
Details: S. cerevisiae deletion strains, growth OD

Measured: normalized growth

O=c1[nH]c(=O)n(C2C[C@H](O)[C@@H](CO)O2)cc1C(F)(F)F (stereo partly specified)
inactive: locus YAL013W, strain DEP1, stronger effect = lower value 0.992 | locus YAL021C, strain ccr4, stronger effect = lower value 0.999 | locus YAL026C, strain drs2, stronger effect = lower value 0.973 | locus YAL030W, strain snc1, stronger effect = lower value 0.979 | locus YBL061C, strain skt5, stronger effect = lower value 0.974 | locus YBR009C, strain hhf1, stronger effect = lower value 0.981 | locus YBR021W, strain FUR4, stronger effect = lower value 0.968 | locus YBR023C, strain chs3, stronger effect = lower value 0.983 | locus YBR171W, strain sec66, stronger effect = lower value 0.965 | locus YBR229C, strain ROT2, stronger effect = lower value 0.986 | locus YBR231C, strain swc5, stronger effect = lower value 0.976 | locus YBR279W, strain paf1, stronger effect = lower value 0.98 | locus YCL011C, strain gbp2, stronger effect = lower value 0.954 | locus YCL016C, strain dcc1, stronger effect = lower value 0.972 | locus YCL029C, strain bik1, stronger effect = lower value 0.971 | locus YCL069W, strain vba3, stronger effect = lower value 0.994 | locus YCR088W, strain abp1, stronger effect = lower value 0.973 | locus YDL005C, strain med2, stronger effect = lower value 0.964 | locus YDL035C, strain GPR1, stronger effect = lower value 0.986 | locus YDL040C, strain nat1, stronger effect = lower value 0.976 | locus YDL074C, strain BRE1, stronger effect = lower value 0.97 | locus YDL101C, strain DUN1, stronger effect = lower value 0.987 | locus YDL134C, strain PPH21, stronger effect = lower value 1 | locus YDL185W, strain tfp1, stronger effect = lower value 0.962 | locus YDL192W, strain arf1, stronger effect = lower value 0.981 | locus YDR001C, strain nth1, stronger effect = lower value 0.947 | locus YDR069C, strain doa4, stronger effect = lower value 0.95 | locus YDR101C, strain arx1, stronger effect = lower value 0.981 | locus YDR137W, strain rgp1, stronger effect = lower value 0.901 | locus YDR150W, strain NUM1, stronger effect = lower value 0.996 | locus YDR159W, strain sac3, stronger effect = lower value 0.947 | locus YDR162C, strain NBP2, stronger effect = lower value 0.984 | locus YDR195W, strain ref2 0.922 | locus YDR297W, strain sur2, stronger effect = lower value 0.969 | locus YDR318W, strain mcm21, stronger effect = lower value 0.987 | locus YDR334W, strain swr1, stronger effect = lower value 0.964 | locus YDR335W, strain msn5, stronger effect = lower value 0.96 | locus YDR388W, stronger effect = lower value 0.975 | locus YDR392W, strain spt3, stronger effect = lower value 1 | locus YDR502C, strain sam2, stronger effect = lower value 0.979 | locus YEL003W, strain gim4, stronger effect = lower value 0.979 | locus YEL037C, strain rad23, stronger effect = lower value 0.984 | locus YEL061C, strain CIN8 (second series), stronger effect = lower value 0.952 | locus YEL061C, strain CIN8, stronger effect = lower value 0.995 | locus YER015W, strain faa2, stronger effect = lower value 0.972 | locus YER016W, strain bim1, stronger effect = lower value 0.978 | locus YER110C, stronger effect = lower value 0.966 | locus YER111C, strain swi4, stronger effect = lower value 0.976 | locus YER155C, strain BEM2 (second series), stronger effect = lower value 0.957 | locus YER155C, strain BEM2, stronger effect = lower value 0.984 | locus YER167W, strain BCK2, stronger effect = lower value 0.945 | locus YFR010W, strain ubp6, stronger effect = lower value 0.953 | locus YGL078C, strain dbp3, stronger effect = lower value 0.966 | locus YGL086W, strain mad1, stronger effect = lower value 0.979 | locus YGL167C, strain pmr1, stronger effect = lower value 0.968 | locus YGL173C, strain kem1, stronger effect = lower value 0.98 | locus YGL227W, strain vid30, stronger effect = lower value 0.946 | locus YGL240W, strain doc1, stronger effect = lower value 1 | locus YGL248W, strain PDE1, stronger effect = lower value 0.978 | locus YGL253W, strain hxk2, stronger effect = lower value 0.972 | locus YGR078C, strain PAC10, stronger effect = lower value 0.997 | locus YGR135W, strain pre9, stronger effect = lower value 0.969 | locus YGR229C, strain SMI1, stronger effect = lower value 0.963 | locus YGR252W, strain gcn5, stronger effect = lower value 0.971 | locus YHR013C, strain ard1, stronger effect = lower value 0.923 | locus YHR027C, strain rpn1, stronger effect = lower value 0.958 | locus YHR030C, strain SLT2, stronger effect = lower value 0.985 and 1.02 | locus YHR079C, strain IRE1 (second series), stronger effect = lower value 0.974 | locus YHR079C, strain IRE1, stronger effect = lower value 1.03 | locus YHR094C, strain hxt1, stronger effect = lower value 0.983 | locus YHR129C, strain ARP1, stronger effect = lower value 0.987 | locus YHR142W, strain chs7, stronger effect = lower value 0.922 | locus YHR200W, strain rpn10, stronger effect = lower value 0.985 | locus YIL066C, strain RNR3, stronger effect = lower value 0.986 | locus YIL073C, strain SPO22, stronger effect = lower value 0.967 | locus YIL125W, strain kgd1, stronger effect = lower value 0.968 | locus YIR030C, strain dcg1, stronger effect = lower value 0.969 | locus YJL092W, strain hpr5, stronger effect = lower value 0.962 | locus YJL095W, strain BCK1 (second series), stronger effect = lower value 0.962 | locus YJL095W, strain BCK1, stronger effect = lower value 0.969 and 1.01 | locus YJL115W, strain asf1, stronger effect = lower value 0.928 | locus YJL129C, strain trk1, stronger effect = lower value 0.916 | locus YJL134W, strain LCB3, stronger effect = lower value 0.987 | locus YJL154C, strain vps35, stronger effect = lower value 0.975 | locus YJL164C, strain tpk1, stronger effect = lower value 0.968 | locus YJL166W, strain qcr8, stronger effect = lower value 0.953 | locus YJL168C, strain set2, stronger effect = lower value 0.987 | locus YJL187C, strain SWE1 (second series), stronger effect = lower value 0.982 | locus YJR043C, strain POL32, stronger effect = lower value 0.973 | locus YJR066W, strain TOR1, stronger effect = lower value 0.963 | locus YJR075W, strain HOC1, stronger effect = lower value 0.991
